Data on eight molecules can be found in PubChem BioAssay (NCI).

Molecules are shown by their SMILES. About 83,000 compounds went through this panel and 20% of them were active in at least one assay; those are over-represented in the sample as a whole.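 Compound tested at a single concentration for 48 hours in 96-well plates; a percent growth value below 10 was scored as active.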 A number with no mark means an inactive call. The source made the active and inactive calls.

Common to all, as to experiment: NCI-60 one-dose screen, 48 h (100 = growth as untreated, 0 = no growth, -100 = all killed)
One test concerns NCI-H23 lung. Conditions: 10 µM unless noted.
The next test deals with NCI-H226 lung. The following applies: 10 µM unless noted.
The subject of another test is NCI-H322M lung. The following applies: 10 µM unless noted.
The next test deals with HOP-62 NSCLC. The following applies: 10 µM unless noted.
A further test deals with NCI-H460 lung. The following applies: 10 µM unless noted.
The next test deals with HOP-92 NSCLC. The following applies: 10 µM unless noted.
The next test deals with NCI-H522 lung. Conditions: 10 µM unless noted.
The test system of another test is A549/ATCC NSCLC. Conditions: 10 µM unless noted.
For a further test, the system named is 786-0 renal. The following applies: 10 µM unless noted.
Another test relates to COLO 205 colon. The following applies: 10 µM unless noted.
A further test relates to DU-145 prostate. The following applies: 10 µM unless noted.
The subject of another test is K-562 leukemia. Conditions: 10 µM unless noted.
The next test has as its system MALME-3M melanoma. The following applies: 10 µM unless noted.
The next test has as its system MDA-MB-231 breast. Conditions: 10 µM unless noted.
Another test deals with SF-268 CNS. The following applies: 10 µM unless noted.
The test system of the next test is SF-295 CNS. The following applies: 10 µM unless noted.
A further test deals with SF-539 CNS. The following applies: 10 µM unless noted.
Another test concerns UACC-257 melanoma. Conditions: 10 µM.
A further test relates to M14 melanoma. Conditions: 10 µM unless noted.
For a further test, the system named is RXF 393 renal. Conditions: 10 µM unless noted.

Regarding `O=C1c2c(c3c4cc(O)ccc4oc3c3[nH]c4ccccc4c23)C(=O)N1O`, the growth in the test with NCI-H23 lung was 2.57% (active); in the test with NCI-H226 lung, 63.6%; in the test on NCI-H322M lung, 2.25% (active); with HOP-62 NSCLC, -25.6% (active); in the test with NCI-H460 lung, -6.86% (active); with HOP-92 NSCLC, -8.01% (active). The growth in the test on NCI-H522 lung was -5.7% (active); in the test on A549/ATCC NSCLC, 43.5%; in the test on 786-0 renal, 2.62% (active); in the test on COLO 205 colon, 61.5%; in the test with DU-145 prostate, 11.3%; in the test on K-562 leukemia it was 14.4%. For the same molecule, the growth is 9.51% (active) in the test with MALME-3M melanoma; 26% in the test with MDA-MB-231 breast; 17.4% with SF-268 CNS; 10.2% in the test on SF-295 CNS; -15% (active) with SF-539 CNS; 22.1% in the test with UACC-257 melanoma. The growth with M14 melanoma was -4.66% (active).

For `Nc1nc(N)c2c(n1)NC(c1ccccc1)CC(c1ccc(Nc3nc(NCCO)nc(Nc4ccc(Cl)cc4)n3)cc1)=N2` (centres undefined), the growth is 41.2% with NCI-H23 lung; 91.9% with NCI-H226 lung; 63.2% in the test on NCI-H322M lung; -69.6% (active) in the test on HOP-62 NSCLC; -80.3% (active) in the test with NCI-H460 lung; -79.1% (active) in the test with HOP-92 NSCLC. Besides, the growth was 41% in the test on NCI-H522 lung; 75.7% in the test on A549/ATCC NSCLC; -86% (active) with 786-0 renal; 80.8% with COLO 205 colon; 41.6% in the test with DU-145 prostate; -40.7% (active) in the test on K-562 leukemia. Further, the growth in the test on MALME-3M melanoma is -89.6% (active); in the test on MDA-MB-231 breast it was 73.3%; in the test with SF-268 CNS, 76.5%; in the test on SF-295 CNS it was 46.9%; in the test on SF-539 CNS, 71.1%; in the test on UACC-257 melanoma, 113%. Also, in the test with M14 melanoma, the growth is 81%.

Take `Cc1ccc(-c2cc(-c3ccc(N(C)C)cc3)n3c(n2)nc2ccccc23)cc1`: the growth with NCI-H23 lung is 57.1%; in the test on NCI-H226 lung, 57%; in the test on NCI-H322M lung, 103%; in the test with HOP-62 NSCLC, 83.1%; in the test with NCI-H460 lung it was 61.7%; with HOP-92 NSCLC it was 21.7%. In addition, the growth in the test on NCI-H522 lung was 25.4%; with A549/ATCC NSCLC, 56.5%; in the test on 786-0 renal it was 80.8%; in the test on COLO 205 colon, 92.5%; in the test on DU-145 prostate, 87.2%; in the test on K-562 leukemia, 29.2%. For the same molecule, the growth is 96.1% in the test with MALME-3M melanoma; 66% with MDA-MB-231 breast; 88.7% in the test with SF-268 CNS; 55% in the test with SF-295 CNS; 89.8% in the test with SF-539 CNS; 65.8% in the test with UACC-257 melanoma. Further, the growth in the test on M14 melanoma was 77.2%.

For the molecule `C=CCn1c(SCC(=O)Nc2cccc(C(=O)/C=C/c3cc(OC)c(OC)c(OC)c3)c2)nc2ccccc2c1=O`, the growth in the test on NCI-H23 lung is 24.4%; with NCI-H226 lung it was 75.8%; in the test on NCI-H322M lung, 67.1%; in the test on HOP-62 NSCLC it was 45.8%; with NCI-H460 lung, 16.8%; with HOP-92 NSCLC it was 48.4%. Moreover, the growth was 39.2% with NCI-H522 lung; 80.2% in the test on A549/ATCC NSCLC; 43.7% in the test with 786-0 renal; 108% in the test on COLO 205 colon; 13.7% in the test with DU-145 prostate; 71% in the test on MALME-3M melanoma. The growth with MDA-MB-231 breast was 29.5%; in the test with RXF 393 renal it was 17.1%; with SF-268 CNS, 70.3%; in the test on SF-295 CNS, 83.5%; in the test with SF-539 CNS it was 21.1%; in the test with UACC-257 melanoma it was 80.9%. Moreover, the growth with M14 melanoma is 63%.

On to `COc1cc2c3c(n(CCCNC4CCC4)c(=O)c2cc1OC)-c1cc2c(cc1C3=O)OCO2`, for which the growth in the test on NCI-H23 lung is -68% (active); in the test with NCI-H226 lung it was 70.6%; in the test with NCI-H322M lung it was -37.7% (active); in the test on HOP-62 NSCLC it was -72.2% (active); in the test on NCI-H460 lung, -50.4% (active); in the test on HOP-92 NSCLC, 87.9%. The growth in the test with NCI-H522 lung is -44.9% (active); with A549/ATCC NSCLC, -50.6% (active); in the test on 786-0 renal, -85.2% (active); with COLO 205 colon it was -79.9% (active); in the test on DU-145 prostate, -73.5% (active); in the test with MALME-3M melanoma it was -46.2% (active). Moreover, the growth with MDA-MB-231 breast is -65.1% (active); in the test on RXF 393 renal it was -74% (active); in the test with SF-268 CNS, 45.6%; in the test on SF-295 CNS, 20.4%; with SF-539 CNS it was -83.5% (active); in the test on M14 melanoma it was -78% (active).

As for `C=C1C(=O)O[C@@H]2/C=C(/C)C3=CC(=O)[C@@](C)(C[C@H](OC(=O)/C(C)=C\C)[C@@H]12)O3`, the growth in the test on NCI-H23 lung is 6.39% (active); with NCI-H226 lung it was 34.5%; with NCI-H322M lung it was 89.1%; in the test with HOP-62 NSCLC, 82.4%; in the test on NCI-H460 lung it was 27.2%; with HOP-92 NSCLC, -11.8% (active). Further, the growth was -82.3% (active) in the test on NCI-H522 lung; 72.6% with A549/ATCC NSCLC; -56.5% (active) in the test on 786-0 renal; -52.1% (active) in the test on COLO 205 colon; 8.26% (active) with DU-145 prostate; -22.9% (active) in the test with MALME-3M melanoma. Moreover, the growth in the test with MDA-MB-231 breast is -16.8% (active); in the test with RXF 393 renal, -65% (active); in the test with SF-268 CNS, 30.2%; in the test on SF-295 CNS, 55.9%; in the test on SF-539 CNS, -19.4% (active); with UACC-257 melanoma, -36.2% (active). Also, the growth in the test on M14 melanoma is -27.6% (active).

Regarding `COc1cnc2c(c1)C(=O)c1c-2n(CCCn2ccnc2)c(=O)c2cc(OC)c(OC)cc12`, the growth in the test on NCI-H23 lung was -1.32% (active); in the test on NCI-H226 lung it was 29.7%; with NCI-H322M lung, -8.33% (active); in the test on HOP-62 NSCLC, -47.5% (active); in the test with NCI-H460 lung, -47.9% (active); in the test with HOP-92 NSCLC, -12.2% (active). For the same molecule, the growth is -80.5% (active) with NCI-H522 lung; -14.9% (active) with A549/ATCC NSCLC; -14.9% (active) with 786-0 renal; -85.2% (active) in the test on COLO 205 colon; -2.47% (active) in the test with DU-145 prostate; -51.4% (active) with MALME-3M melanoma. Also, the growth with MDA-MB-231 breast was -0.696% (active); in the test on RXF 393 renal it was -10.5% (active); with SF-268 CNS it was 29.2%; with SF-295 CNS it was -20.5% (active); with SF-539 CNS, -35.2% (active); with M14 melanoma, -86.5% (active).

For the molecule `COc1cc2c3c(n(CCCN4CCCC4)c(=O)c2cc1OC)-c1cc2c(cc1C3=O)OCO2`, the growth with NCI-H23 lung is -73.2% (active); in the test with NCI-H226 lung, 80.1%; in the test with NCI-H322M lung, -40.2% (active); in the test on HOP-62 NSCLC it was -72.6% (active); in the test on NCI-H460 lung it was -78.6% (active); in the test on HOP-92 NSCLC, 119%. Also, the growth is -59.7% (active) in the test with NCI-H522 lung; -77.1% (active) in the test with A549/ATCC NSCLC; -90.9% (active) with 786-0 renal; -77.3% (active) with COLO 205 colon; -71.1% (active) in the test with DU-145 prostate; -76.5% (active) in the test on MALME-3M melanoma. Moreover, the growth is -76.1% (active) with MDA-MB-231 breast; -75.9% (active) in the test with RXF 393 renal; -49.1% (active) in the test on SF-268 CNS; 35.1% in the test with SF-295 CNS; -83.2% (active) in the test on SF-539 CNS; -86.3% (active) in the test on M14 melanoma.
